# Experimental data reported in ChEMBL document CHEMBL4513216, “Probing the Open Global Health Chemical Diversity Library for Multistage-Active Starting Points for Next-Generation Antimalarials” (ACS Infect Dis, 2020).
# About 8,600 (12%) of roughly 69,000 compounds showed an effect of 50% or more. The sample as a whole holds a higher share of strong results than the screen did.
# System: Plasmodium berghei
# Experiment: Screen against P. berghei liver stage (PbLuc), transformed with Luciferase, at 10uM
# Assay type: functional, HepG2
# Conditions: tested at 10 uM
row,Structure (SMILES),INHIBITION
1,COc1ccc(C2=CCN(C(=O)CN(CC(N)=O)C(C)C)CC2)cc1,83.2%
2,CNC(=O)C1(N2CCC[C@H]2C(=O)NC2CCCCC2)CCOCC1,-1.36%
3,CC(C)(C)CC(=O)NC(C)(C(N)=O)c1cccc(Cl)c1 (centres undefined),74.5%
4,O=C(c1cnccn1)N1C[C@H]2CC[C@@H](C1)N(C(=O)CCc1ccsc1)C2,-69.6%
5,Fc1ccccc1CN1C[C@@H](OCc2ccncc2)[C@H]2OCCC[C@H]21,23.5%
6,CCCS(=O)(=O)N1CCO[C@H]2[C@@H](Oc3cccnc3)CC[C@@H]21,10.5%
7,CCOc1ccccc1CNC(=O)NCC(c1cnn(C)c1)N(C)C (centres undefined),62.8%
8,COC(=O)c1cccn1C1CCN(CC(=O)NC2CCCCC2)CC1,43.7%
9,NCC(=O)N1CCCCC1c1ccc(F)cc1 (centres undefined),74%
10,CC(C)c1nn(C)c(N(C)C)c1CNC1CCOc2ccccc21 (centres undefined),12.2%
11,COc1ccc(NC(=O)CSc2nncn2-n2cccc2)c(OC)c1,31.6%
12,CCc1ccsc1C(=O)N1CCN(CC(C)O)CC1 (centres undefined),-27.8%
13,Cc1ccc(-c2nc(CNCC3CN(C)CCO3)cs2)o1 (centres undefined),41.4%
14,Cc1cnc(Nc2cccc(C3CCCN3Cc3cn(C)nc3C)n2)s1 (centres undefined),64.5%
15,Cc1cc(C)n(CCCN(C)Cc2cn[nH]c2-c2ccc(F)cc2)n1,14%
16,O=c1cc(Cn2ccnc2)nc2n1CCCN(Cc1cccs1)C2,53.4%
17,CN1CCOC(CN(C(=O)CCc2cnn(C)c2)c2nccs2)C1 (centres undefined),62.6%
18,CCCc1cc(C(=O)N2C[C@H]3CC=C(C)C[C@H]3C2)ccn1,6.66%
19,CCc1ncc(C(=O)NCCNC(=O)Cc2ccc(F)cc2)s1,-49.7%
20,COCCCNC(=O)c1cc(-c2cnc(N3CCOCC3)nc2)cn1C,38.1%
21,O=C(O)c1cc(S(=O)(=O)N2CCOc3ccccc32)ccc1Br,2.7%
22,c1cnc(N2CCCC(NCc3cccc4c3OCCO4)C2)nc1 (centres undefined),22.9%
23,COCCN1C(=O)CCC12CCC(NC(=O)c1cnccn1)CC2 (centres undefined),-14.7%

row,Structure (SMILES),INHIBITION
1,CC(=O)N1CCc2c(nc(N(C)C)nc2N(C)CCCC2CCCO2)C1 (centres undefined),21.7%
2,CC(C)CCN(C(=O)c1nc(S(C)(=O)=O)n2ccccc12)C1CC1,17.165%
3,COc1cc(F)c(CN2CC[C@@](O)(C3CC3)[C@H](C)C2)cc1OC,-39.2%
4,COCCN1CCN(C(C)C(=O)Nc2ccnn2C(C)C)CC1 (centres undefined),11.8%
5,O=C(c1ccnnc1)N1C[C@H]2CCC[C@@]2(COCC2CCOCC2)C1,43.8%
6,Cn1cc(CC2CC(=O)N(Cc3ccccc3OC(F)F)C2=O)cn1 (centres undefined),33.1%
7,CC(C)c1nc(C2CCCN(c3nccc(N4CCCC4)n3)C2)no1 (centres undefined),23.1%
8,CCn1cc(NC(=O)N2CCN(CCSc3ccccc3)CC2)cn1,-32.35%
9,Cc1nc(N)c2ccc(C3CCCN3)nc2n1 (centres undefined),26.55%
10,CCOC(C)c1nc(CNc2cccc(Cl)c2OC)cs1 (centres undefined),-3.08%
11,COc1ccc(-c2noc(C(N)CCSC)n2)cc1OC (centres undefined),46.6%
12,O=C(Nc1cccc(Cl)c1)c1nn(C2CCS(=O)(=O)C2)c2c1CCCC2 (centres undefined),79.8%
13,O=C1CCCN1Cc1nnc2n1CCN(Cc1ccco1)CC2,-8.23%
14,CC(=O)N[C@@H]1CN(C(=O)c2ccc[nH]2)C[C@H]1c1ccc(C)o1,45.1%
15,Cn1nc(Cn2ccnc2)c2c1CN(Cc1ccoc1)C2,-9.42%
16,O=C(NC1CCN(c2cccc(C(F)(F)F)n2)CC1)C1CC1,29%
17,CC(=O)Nc1nc(CN2CCOC(Cn3cccn3)C2)cs1 (centres undefined),31.3%
18,CN(C(=O)CC1=CCCCC1)C1CCCN(CCc2ccccc2)C1 (centres undefined),59.2%
19,Cc1nc(N(C)C)nc(NCCc2cnccn2)c1C,27.4%
20,CC1CN(C(=O)Nc2cc(C(F)(F)F)c[nH]c2=O)CCO1 (centres undefined),-4.12%
21,CNc1cc(C2CCCN2S(=O)(=O)c2cccc(F)c2)ccn1 (centres undefined),2.71%
22,COc1cc(Cl)cc(C(=O)N2CCC3(CC2)CNC(=O)C3)c1,13.7%
23,CC1(C)CN(C(=O)CC2CCC2)C[C@]1(C)O,47.4%

row,Structure (SMILES),INHIBITION
1,O=C(c1cnccn1)N1CC[C@H]2C[C@@H](c3ccncn3)O[C@@H]2C1,29.9%
2,Cn1cc(CN2C[C@@H]3CCCO[C@@H]3[C@H](NC(=O)CC3CC3)C2)cn1,11.4%
3,O=C(C1CCCCC1)N1CCC2(CC1)CNCc1ccccc12,61.5%
4,CCn1ccnc1CN1CCN(C(C)C(=O)NC2CCCC2)CC1 (centres undefined),36.85%
5,CCCc1noc(CN2CCC(C(=O)Nc3cnn(CC)c3)CC2)n1,22.3%
6,COc1cccc(CNc2nc(O)cc(C3CC(=O)N(C)C3)n2)c1 (centres undefined),17.1%
7,CCN1CCN(C(=O)c2cccn2Cc2ccccc2)CC1,-4.94%
8,CC(C)c1nn(C)cc1CNCc1cccc(N(C)C)c1,12.4%
9,COc1ccc(CN2CCC3(CC2)CCN(CC(=O)N(C)C)C3=O)cc1,-8.51%
10,O=C(c1ccco1)N1CC[C@@H]2O[C@@H](COCC3CCOCC3)CC[C@@H]21,68.9%
11,CCOC(=O)[C@H]1[C@@H](O)C(=O)N(C)C12CCN(C(=O)c1ccccc1)CC2,58.5%
12,CCNc1nc2c(s1)C(=O)CN(C(=O)NCc1ccccc1)C2,66.4%
13,Cc1ccc(C(=O)NCCCNS(C)(=O)=O)cc1-n1cccc1,51.3%
14,COCC(=O)N1C[C@H]2CNC[C@@]2(C(=O)NCc2nc(C)cc(C)n2)C1,1.45%
15,Cc1nc(CN2CCc3c(nc(C4CC4)n3C)C2)nc2ccccc12,74.1%
16,Cc1cnn(CC2CN(Cc3nc4cccnc4[nH]3)CCO2)c1 (centres undefined),45.1%
17,CCOCC1CN(C(=O)c2cccnc2)Cc2cnn(C)c21 (centres undefined),-2.35%
18,CC(Cn1cccn1)n1cnc2cccc(Cl)c2c1=O (centres undefined),36.6%
19,CCCC1CN(CCOc2ccccc2)C(=O)c2cccnc2O1 (centres undefined),44.2%
20,O=C(Nc1ccccc1F)C1=NOC2(CCNCC2)C1,-18.5%
21,CN(C)C(=O)N1CCN(c2ccc(Cl)nn2)C(=O)C1,16.8%
22,CCCC(=O)N(CCN1CCOCC1)c1nc2c(OC)ccc(C)c2s1,-0.473%
23,Cc1nn(C)cc1C(=O)NCc1csc(C2CC2)n1,18.3%

row,Structure (SMILES),INHIBITION
1,CO[C@H]1C[C@@H](O)C12CCN(C(=O)CCCOc1ccccc1)CC2,72.3%
2,CCc1ccc(C(=O)N2CCCC(n3cncn3)C2)o1 (centres undefined),45.1%
3,Cc1nc(NC(=O)C2(C)CN(C)CCO2)sc1C (centres undefined),4.3%
4,CSc1ccc(CCNC(=O)Cc2c(C)n[nH]c2C)cc1,40.3%
5,Cc1n[nH]c(C)c1CCNC(=O)C1CCCN(Cc2ccco2)C1 (centres undefined),-4.96%
6,CN(Cc1ncc(-c2ccccc2)o1)C1CCCN(c2cccnn2)C1 (centres undefined),43.2%
7,Cc1n[nH]c2c1C(c1ccsc1)SCC(=O)N2 (centres undefined),19.7%
8,CCn1nccc1CNC(=O)CCC1CCCC1,13%
9,Cc1cc(CNC2CCCN(c3cccnn3)C2)no1 (centres undefined),11.8%
10,O=C(O)c1cc(-c2ccccc2)ns1,45.9%
11,CN1C(=O)CC(C(=O)O)C12CCN(Cc1ccc(Cl)c(Cl)c1)CC2 (centres undefined),5.46%
12,Cc1oc(C(C)C)cc1C(=O)N1CCN(c2cnn(C)c(=O)c2)CC1,51.1%
13,CCOc1nnc(CN(CC)CC(=O)NC(C)(C)C)s1,24.7%
14,Cc1cc(C2CCCN(CCc3ccccn3)C2)n[nH]1 (centres undefined),-0.0706%
15,CC(NCCNS(=O)(=O)c1cccc(Cl)c1)C1CCOCC1 (centres undefined),67.1%
16,CC(C(N)=O)N1CCN(c2ncc(Br)cn2)CC1 (centres undefined),21.8%
17,COc1cccc2c1OCC(Cc1cc(C(N)=O)ccn1)C2 (centres undefined),38%
18,O=C1CC(NS(=O)(=O)c2ccc(Br)cc2)CN1 (centres undefined),53.7%
19,Cc1cc(NC(=O)c2nc(N3CCCC3)ncc2Cl)nc(C(C)C)n1,66.8%
20,Cc1cc(C)n(CC2CN(Cc3nnc(C)o3)CCO2)n1 (centres undefined),5.1%
21,CN(C)C(=O)N1CCN(C(=O)c2ccc(Cl)cc2)CC2(CNC(=O)C2)C1 (centres undefined),21.7%
22,COCCn1cc(NC(=O)NCC(c2cccc(F)c2)N(C)C)cn1 (centres undefined),49.7%
23,Fc1ccccc1C1NCCc2cc3c(cc21)OCCO3 (centres undefined),2.6%

row,Structure (SMILES),INHIBITION
1,CCN1CCOC(CNCc2cnc(C(C)(C)C)s2)C1 (centres undefined),46.5%
2,O=C(O)CNC(=O)Cc1csc(-c2cccc(Cl)c2)n1,44.9%
3,CC(C)c1nnc2n1CC(CNCc1ccc3c(c1)OCCO3)CC2 (centres undefined),17%
4,Cc1nccc(CNC(=O)CCc2c(C)nc3cc(O)nn3c2C)n1,-9.19%
5,Cc1ncsc1C(=O)NCCNC(=O)OC(C)(C)C,-7.93%
6,NCC1CCC(C(NC(=O)c2ccccc2)c2ccccn2)CC1 (centres undefined),48.8%
7,Cc1nnc(N2CCCC3(CN(Cc4cccnc4)CCO3)C2)o1 (centres undefined),22.2%
8,COCCS(=O)(=O)Cc1nnnn1-c1ccccc1,26.9%
9,N#CCCN(Cc1ccccn1)C(=O)c1cccc(CN2CCCC2)c1,61.8%
10,Cc1cc(-c2cnc(N3CCOCC3)nc2-c2cccnc2C)on1,-2.11%
11,Cc1ccc(CC(=O)N2CCOCC2c2c(C)n[nH]c2C)cc1 (centres undefined),67.5%
12,O=C(c1cscn1)N1CCc2[nH]nc(Nc3ccccc3)c2C1,-15.625%
13,CCOc1ccc2cc(C(=O)N3CCn4c(CC)nnc4C3)[nH]c2c1,0.411%
14,COCCn1ccc2cc(C(=O)N3CCN(S(C)(=O)=O)CC3)ccc21,-0.448%
15,Cc1occc(=O)c1OCc1noc(C(=O)NCC(C)C)n1,26.9%
16,Cn1ccnc1CN1CCC2(CC1)CN(c1cncnc1)C(=O)CO2,57.9%
17,O=C(NC1CC1)c1cn(C2CCN(c3cc(C4CC4)ncn3)CC2)nn1,39.3%
18,CC(C)Nc1n[nH]c2nc(C3CCN(C(=O)c4ccccn4)C3)ccc12 (centres undefined),-7.66%
19,Cc1cc(C)n(CC2CCN(CC(O)COc3ccccc3)CC2)n1 (centres undefined),26.8%
20,COc1ccc(CN2CCCCC2c2n[nH]cc2-c2cc(C)no2)cc1 (centres undefined),34.1%
21,CCc1ocnc1C(=O)N1CCCC1c1noc(C2CC2)n1 (centres undefined),34.2%
22,Cc1nnc(CNC(=O)C2CSCCC(=O)N2)o1 (centres undefined),-5.22%
